Laboratory results: PubChem BioAssay AID588591 (National Center for Advancing Translational Sciences (NCATS), 2011)
The campaign covered roughly 390,000 compounds. About 4,700 (1.2%) were called active. Not shown: some 4% with an inconclusive outcome. The call rests on the fitted dose curve; in most records, active means well fitted inhibition curve with a large enough effect; inconclusive means small, poorly fitted or top-dose-only effect, or another doubt; inactive means no such curve, though single readings can be large or run the other way. The full list was thinned out, with actives kept by preference.

target: DNA polymerase eta (Homo sapiens) (UniProt Q9Y253); test: qHTS for Inhibitors of Polymerase Eta; conditions: recombinant Pol eta, fluorescent DNA replication assay; series mostly up to 114 µM; activity change, negative = inhibition: at the top concentration
How it was run: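 Pol eta at 10 nM preincubated with compounds 15 min at room temperature; reaction started with fluorescent substrate (50 nM final) and read kinetically at 0 and 10 min.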
On the % scale 0 is the no-effect control and ±100 the full control effect; potency means the concentration at half of the fitted maximal effect.

Chain of DNA polymerase eta (Homo sapiens) (Q9Y253 whole entry, looked up): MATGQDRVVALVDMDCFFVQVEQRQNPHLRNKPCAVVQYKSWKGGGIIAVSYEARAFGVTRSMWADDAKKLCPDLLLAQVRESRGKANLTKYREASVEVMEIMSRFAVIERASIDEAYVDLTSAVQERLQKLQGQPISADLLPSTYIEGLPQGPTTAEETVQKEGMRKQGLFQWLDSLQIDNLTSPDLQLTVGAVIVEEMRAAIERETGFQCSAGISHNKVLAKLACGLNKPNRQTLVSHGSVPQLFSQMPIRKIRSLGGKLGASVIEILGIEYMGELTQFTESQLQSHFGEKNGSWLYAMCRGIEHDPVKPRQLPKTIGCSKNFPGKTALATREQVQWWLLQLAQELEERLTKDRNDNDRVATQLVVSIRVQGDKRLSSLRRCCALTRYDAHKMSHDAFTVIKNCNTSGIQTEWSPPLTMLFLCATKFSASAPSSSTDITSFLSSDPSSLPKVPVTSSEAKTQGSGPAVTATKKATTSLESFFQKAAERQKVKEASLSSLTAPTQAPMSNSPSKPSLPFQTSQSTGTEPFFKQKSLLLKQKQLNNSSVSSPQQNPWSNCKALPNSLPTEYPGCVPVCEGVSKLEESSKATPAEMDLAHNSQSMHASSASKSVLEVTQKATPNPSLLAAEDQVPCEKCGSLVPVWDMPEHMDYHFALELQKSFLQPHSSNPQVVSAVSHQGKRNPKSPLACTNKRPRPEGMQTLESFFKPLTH

Activity change, negative = inhibition, inactive:
CC(C)c1ccc(C2C(C(=O)c3ccco3)=C(O)C(=O)N2CC2CCCO2)cc1 (configuration not stated) -8.95%
CCOc1ccccc1NC(=O)COc1ccc(S(=O)(=O)N2CCCC2)cc1 -8.27%
Cc1ccc(C(=O)NCCSc2c(C)[nH]c3ccccc23)cc1C -23.4%
CCOC(=O)Cn1c(=O)n(-c2ccccc2OC)c2nc(-c3cccc(F)c3)nc(C(N)=O)c21 -17%
CC(C)C[C@H](NC(=O)[C@H](O)[C@H](N)Cc1ccccc1)C(=O)O -3.39% [at 57.1 µM]
O=C(CCCOc1ccccc1)Nc1cccc(C(=O)O)c1 -9.42%
Cc1ccc(-n2ncc3c(=O)n(Cc4cccc(C(F)(F)F)c4)cnc32)cc1C -8.19%
COc1ccc(-n2ccnc(NCCc3ccc(Cl)cc3)c2=O)cc1OC -18.9%
Cc1ccc(C)c(CNC(=O)c2cc3ccccn3n2)c1 -8.38%
COc1cc(NC(=O)COC(=O)c2cnc(C)cn2)c(C)cc1[N+](=O)[O-] -20.1%
COc1ccc(C2=CC(c3ccccc3Cl)n3nc(-c4ccc(Cl)cc4)nc3N2)cc1 (configuration not stated) -22.5%
COc1ccc(C2Sc3ccccc3NC3=C2C(=O)c2ccccc23)c(OC)c1OC (configuration not stated) -10.5%
O=C(CSc1nc(=O)[nH]c2c1CCCC2)Nc1cc(C(F)(F)F)ccc1Cl -12.9%
CC(=O)N1CCc2cc(S(=O)(=O)NC(Cc3ccccc3)C(=O)NCc3ccc(C)cc3)ccc21 (configuration not stated) -6.24%
Cc1cc(C)cc(NS(=O)(=O)c2ccc(-c3cc(C)no3)s2)c1 5.56%
Cc1ccccc1NC(=O)CN1C(=O)C(C)(C)c2ccccc21 -20.7%
C#CCOCCOCCOCCNc1nc(N2CCN(C(=O)C([C@@H](C)CC)n3cc(C(N)COC(=O)C(F)(F)F)nn3)CC2)nc(N2CCN(C(=O)[C@H](Cc3ccc(O)cc3)n3cc(C(N)[C@H](C)CC)nn3)CC2)n1 (some centres not stated) -12%
COc1cc(-c2noc(-c3ccc(N4CCCC4)c([N+](=O)[O-])c3)n2)cc(OC)c1OC -17.7%
CC1(c2ccccc2Cl)NC(=O)N(CC(=O)NC(=O)NCc2ccco2)C1=O (configuration not stated) -4.59%
Cc1cccc(CC(=O)N2CC(=O)Nc3ccc(F)cc3C2c2ccccc2)c1 (configuration not stated) -24%
CCc1ccc(-n2nc(C)c3c(C)cc(=O)n(CC(=O)Nc4ccc(F)cc4C)c32)cc1 4.22%
O=C(CSc1ncc(S(=O)(=O)c2ccc(Br)cc2)c(=O)[nH]1)Nc1ccc2c(c1)OCCO2 -18.1%
CCOc1ccc(NC(=O)CCC(=O)N2CC(C)Oc3ccc(C)cc32)cc1 (configuration not stated) -2.33%
Cc1cc(C)c2oc(C(=O)Nc3ccc(S(=O)(=O)N4CCCCCC4)cc3)cc(=O)c2c1 -9.78%
Cc1ccccc1NC(=O)Cn1c(=O)n(CC2CCC(C(=O)NCCc3ccccc3)CC2)c(=O)c2ccccc21 (configuration not stated) -0.383%
O=C(CSCc1cnn(-c2ccccc2)c1-n1cccc1)NCc1ccc(Cl)cc1 -15.8%
CCNS(=O)(=O)c1cc(-c2nnc(Nc3cccc(C(F)(F)F)c3)c3ccccc23)ccc1C -18.4%
COc1cccc(NC(=O)CSc2cc(=O)n(C)c3ccc(Cl)cc23)c1 -11.1%
CCc1cc2c(-c3ccccc3)cc(=O)oc2c2c1OCN(Cc1ccc(C)cc1)C2 -17.1%
CCOc1ccc(-c2nonc2NC(=O)c2oc3ccc(C)cc3c2C)cc1OCC -1.76%
Cc1nn(-c2ccc(F)cc2)c(-n2cccc2)c1C(=O)N1CCN(c2ccccc2)CC1 -19.6%
Cc1nn(CC(=O)NCCc2ccccc2)c(=O)c2c1sc1ccccc12 7.02%
CCOC(=O)Cc1csc(NC(=O)CN(C)S(=O)(=O)c2ccc3c(c2)CCC(=O)N3)n1 -11%
Cc1ccccc1-c1nc2scc(CCNC(=O)C(=O)Nc3ccc(F)cc3F)n2n1 -18.1%
Cc1ccc(C)c(NS(=O)(=O)c2ccc(OCC(=O)NCc3cccnc3)cc2)c1 -6%
Cc1cc(C)c2c(c1)c(C)cc1nnc(SCC(=O)NCc3ccco3)n12 -9.48%
COC(=O)c1ccc(C(NC(=O)OCc2ccccc2)/C(C)=C/[C@@H](C)C(=O)NCc2ccc(OC)c(OC)c2)cc1 (some centres not stated) -11.8%
O=C(COC(=O)CSc1ccccc1)Nc1ccc(F)cc1F -9.37%
CCOc1ccc(CCNC(=O)CN(c2ccc(C)cc2)S(=O)(=O)N(C)C)cc1OCC -20.3%
Cc1ccc(CNC(=O)CCc2c(C)nc3nc(CNC(=O)OC(C)(C)C)nn3c2C)cc1 -10.2%
CC(=O)c1ccc(NS(=O)(=O)c2ccc(-c3cc(C)no3)s2)cc1 7.23%
O=C(C1=C(O)C(=O)N(CCOCCO)C1c1ccccn1)c1cccs1 (configuration not stated) -5.89%
Cc1cc(C(=O)CC#N)c(C)n1-c1c(C)n(C)n(-c2ccccc2)c1=O -11.8%
CCOc1cc(C2C(C(=O)OC)=C(C)NC3=C2C(=O)c2ccccc23)ccc1O (configuration not stated) -0.263%
CN1CCN(Cc2nc3cc(NC(=O)COc4ccc([N+](=O)[O-])cc4)ccc3n2C)CC1 -2.43%
CCOc1ccc(C(=O)Nc2ccc3nc4c(c(Nc5ccccc5OC)c3c2)CCCC4)cc1 -17%
CC(=O)c1ccc(NC(=O)CSc2nnc(NC(=O)Nc3ccccc3)s2)cc1 -10.6%
CCC(=O)N1c2ccccc2CC1C(=O)N1CCN(c2ccccc2F)CC1 (configuration not stated) -10.7%
NC1=NC(c2cc(F)cc(F)c2)n2c(nc3ccccc32)N1 (configuration not stated) -10.4%
COCCCNC(=O)c1c(NC(=O)c2cc(=O)c3cc(C)c(C)cc3o2)sc2c1CCCC2 8.47%
O=C(Nc1ccc(F)cc1)c1cc2c(s1)CCCC2 -15%
COc1ccc(CCNC(=O)CSc2nc(-c3ccc(OC)c(OC)c3)ccc2C#N)cc1 -16.6%
COc1ccccc1NC(=O)Cn1cnc2ccc(S(=O)(=O)N3CCC(C)CC3)cc2c1=O -21.9%
N#CCC(=O)N/N=C/c1ccc(SCC(=O)Nc2ccccc2)o1 -11.6%
O=C(Nc1cc(Cl)cc(Cl)c1)c1ccc2c(c1)N(Cc1cccc(Cl)c1)C(=O)c1ccccc1S2=O (configuration not stated) -22.9%
COc1cccc(CNC(=O)CN2C(=O)CCc3cc(S(=O)(=O)N4CCOCC4)ccc32)c1 -7.78%
COC(=O)c1sccc1S(=O)(=O)N(CC(=O)Nc1ccc(C)c(F)c1)c1ccc(C)c(C)c1 -16.4%
COCCn1c(SCC(=O)N2CCCCCC2)nc2c(c1=O)SCC2 -10.1%
Cn1c(=O)c2c(SCC(=O)N3CCc4ccccc43)nc(-c3ccc(Cl)cc3)nc2n(C)c1=O -13.8%
CC(C)CN(CC(C)C)C(=O)CN1c2cccc3cccc(c23)S1(=O)=O -9.58%
O=C(CCS(=O)(=O)c1ccc2c(c1)NC(=O)CO2)Nc1cccc(C(F)(F)F)c1 -17.6%
O=C(NCc1ccccc1)c1cc(-c2cccc(Cl)c2)on1 1.32%
C#CCOCCOCCOCCNc1nc(N2CCN(C(=O)[C@H](CCC(=O)O)n3cc(C(N)CO)nn3)CC2)nc(N2CCN(C(=O)[C@H](Cc3ccc(O)cc3)n3cc(C(N)[C@H](C)CC)nn3)CC2)n1 (some centres not stated) 1.96%
CCOc1cc(C2c3c(-c4ccc(Br)cc4)n[nH]c3C(=O)N2c2ccc(Cl)cc2)ccc1O (configuration not stated) -27.5%
Cc1ccc(Oc2c(C(F)(F)F)oc3c(CN4CCCCC4)c(O)ccc3c2=O)cc1 -5.48%
O=C(CSc1ccc(/C=N/NC(=O)c2cccc(F)c2)o1)Nc1ccccc1 -3.64%
CN1c2ccc(Cl)cc2-c2nc(SCC(=O)Nc3cc(F)ccc3F)ncc2S1(=O)=O 3.16%
CCOC(=O)C1=C(C)OC(N)=C(C#N)C1c1cncc(-c2ccc(F)cc2)c1 (configuration not stated) -10.5%

Potency, active:
COCCNC(=O)Nc1ccc2nc(-c3ccco3)c(-c3ccco3)nc2c1 2.82 µM
CN(c1ccccc1)S(=O)(=O)c1ccc(Cl)c(C(=O)OCC(=O)NCc2ccco2)c1 31.6 µM
O=c1nc2s/c(=C\c3ccco3)c(=O)n2nc1Cc1ccccc1 17.8 µM
CCN(c1ccc(Cl)cc1)S(=O)(=O)c1nnc(NC(=O)c2ccco2)s1 39.8 µM
C=C1c2c(Cl)ccc(O)c2C(O)=C2C(=O)[C@]3(O)C(O)=C(C(N)=O)C(=O)[C@@H](N(C)C)[C@@H]3[C@@H](O)C12 (some centres not stated) 35.5 µM
Cc1cc(C(=O)OCC(=O)NCc2ccco2)c(C)n1-c1ccccc1 14.1 µM
Cc1ccc(/C=C/C(=O)Nc2ccc([N+](=O)[O-])c(NC(=O)/C=C/c3ccc(C)o3)c2)o1 8.91 µM
O=C(CSc1nc2ccccc2c(=O)[nH]1)Nc1nc(-c2ccc(Br)cc2)cs1 5.01 µM
CC1CCN(c2ccc(S(=O)(=O)Nc3cc(C(=O)O)cc(C(=O)O)c3)cc2[N+](=O)[O-])CC1 22.4 µM
O=C(CCS(=O)(=O)c1ccc(Br)cc1)NCCc1ccc(Cl)cc1 20 µM
CCCN1CCN(C(=O)Cn2ncc3ccccc32)CC1 25.1 µM
Cc1cc(C(=O)N/N=C/c2ccc(O)c([N+](=O)[O-])c2)c(C)n1-c1ccc(F)cc1 8.91 µM
Cc1cccc(NC(=O)C2CC(=O)OC23CCCC3)c1 (configuration not stated) 25.1 µM
O=C1Nc2ccc([N+](=O)[O-])cc2C1=Nc1cccc(CO)c1 20 µM
Cc1cc(/C=N/Nc2ccc([N+](=O)[O-])cn2)c(C)n1-c1cccc(C(=O)O)c1 22.4 µM
CCOC(=O)C1Nc2ccc(C(F)(F)F)cc2C2C=CCC12 (configuration not stated) 79.4 µM
Cc1ccc(S(=O)(=O)/N=C2\C=C(NS(=O)(=O)c3ccc(C)cc3)C(=O)c3ccccc32)cc1 79.4 µM
Nc1ccc2[nH]c(=S)sc2c1 22.4 µM

Potency, inactive:
O=C(CSc1ncc(-c2ccccc2)[nH]1)Nc1ccc(F)cc1F
